A selection: hits, their analogues and other compounds. The true share with any hit is near 3.2%.
LmPK inh: inhibitors of Leishmania mexicana pyruvate kinase; Q27686; purified LmPK, Kinase-Glo ATP luminescence, 1 h; Potency, µM (series often up to 57.5 µM), without a hit: top-dose activity change, negative = inhibition, usual class: inhibitors; 290,000 compounds, 0.37% hits; AID 1721
Target sequence (Q27686 whole entry, looked up): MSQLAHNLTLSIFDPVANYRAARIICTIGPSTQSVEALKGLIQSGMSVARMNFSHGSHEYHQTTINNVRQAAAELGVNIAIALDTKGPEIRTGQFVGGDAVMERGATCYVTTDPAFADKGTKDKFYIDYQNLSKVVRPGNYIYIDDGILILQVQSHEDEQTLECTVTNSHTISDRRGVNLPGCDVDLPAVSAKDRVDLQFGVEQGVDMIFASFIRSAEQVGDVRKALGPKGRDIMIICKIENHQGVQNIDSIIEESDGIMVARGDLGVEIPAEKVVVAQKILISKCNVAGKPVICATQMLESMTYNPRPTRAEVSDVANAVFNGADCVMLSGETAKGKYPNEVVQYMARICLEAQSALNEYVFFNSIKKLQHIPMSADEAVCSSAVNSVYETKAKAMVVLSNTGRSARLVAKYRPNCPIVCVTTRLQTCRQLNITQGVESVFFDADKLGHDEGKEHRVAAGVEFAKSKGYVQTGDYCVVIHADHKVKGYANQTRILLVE
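In 50 mM imidazole pH 7.2 with 7 mM MgCl2, LmPK (0.1 nM) turned over PEP (0.5 mM) and ADP (0.1 mM) for 1 h at room temperature. Luciferase read-out of ATP.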
Tb PYK inh: T. brucei pyruvate kinase inhibition; Q57TT1; TbPYK enzyme, Kinase-Glo Plus ATP luminescence, 45 min; Potency, µM (highest dose often 76.8 µM), for the others: at the top dose activity, negative = inhibition, most hits filed as inhibitors; 410,000 compounds, 0.12% hits; AID 624173; also: nearly all actives have a fitted effect of over 50% in size
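Activity of T. brucei pyruvate kinase was followed by Kinase-Glo Plus luminescence after the enzyme reacted 45 min at room temperature with 130 uM ADP (final) and substrate. Test compounds were added before ADP at multiple concentrations.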
Sm TGR block: S. mansoni TGR enzyme inhibition; AID 485364; 360,000 compounds, 3% hits; Potency, µM (series often up to 114 µM), for inactives: top-dose activity change, negative = inhibition, hits mostly inhibitors; Q962Y6; purified TGR, DTNB reduction, TNB absorbance 405 nm; also: nearly all actives have a fitted effect of over 60% in size
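Kinetic colorimetric format: TGR-catalysed, NADPH-driven DTNB reduction monitored via TNB absorbance. Enzyme dispensed at 20 nM; compound exposure 15 min at room temperature before reaction start.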
AMA1 RON2 block: disrupts binding of P. falciparum AMA1 to RON2 | AlphaScreen AMA1-biotinylated RON2 peptide binding | Potency, µM (series often up to 58.2 µM), for the others: top-dose activity change, negative = inhibition, usual class: inhibitors | 360,000 compounds, 0.2% hits;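 also: 0% = vehicle wells and -100% = peptide control; nearly all actives have a fitted effect of over 45% in size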
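AMA1 (3D7) with his tag at 25 nM final met compounds first, then biotinylated RON2 peptide at 25 nM; detection used donor plus acceptor beads, 10 µg/mL apiece, read by AlphaScreen after 30 min at room temperature.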
RE007 growth inh: less growth of the S. pombe RE007 Vpr strain. Potency, µM (doses to about 92.2 µM), for inactives: at the highest dose activity change, negative = less growth, actives largely listed as inhibitors. AID 651644. S. pombe RE007 Vpr strain, BacTiter-Glo ATP luminescence, 24 h. 360,000 compounds, 0.21% hits; active = well fitted falling curve with a large enough effect; inconclusive = small, poorly fitted or top-dose-only effect; inactive = no such curve, though single readings can be large or run the other way; also: nearly all actives have a fitted effect of over 50% in size
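Fission yeast RE007 carrying one integrated HIV-1 vpr copy, seeded at OD 0.01 in PMG+AL medium with 23 nL pinned compound. Grown 24 h at 30 degrees; viability read by BacTiter-Glo luminescence after 5 min.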
The depositor's hits bear a star; [ ] = dose if it differs, or a comment. Unless noted, calls follow the shape of the dose curve; as a rule, active = well fitted curve in the direction sought with a large enough effect; inconclusive = small, poorly fitted or top-dose-only effect, or another doubt; inactive = no such curve, though single readings can be large; an effect the other way counts as inactive or inconclusive. Unless noted, % is scaled to controls: 0 for no effect and ±100 for the full control effect; potency is read from the fitted curve at half-maximal effect.

How did O=C1/C(=C\c2ccncc2)CCc2ccccc21 do in these assays?
Tb PYK inh: inconclusive; Sm TGR block: -26.7%; AMA1 RON2 block: -4.8%; RE007 growth inh: inconclusive

What do the screens show for `N#Cc1c(Cl)nc(N/N=C/c2ccccc2)c(Cl)c1Cl`?
LmPK inh: 3.7%; Tb PYK inh: -8.2%; Sm TGR block: -29.4%; AMA1 RON2 block: -1.6%; RE007 growth inh: -0.8%

How did CCc1cccc(CC)c1NC(=O)c1c(C)oc2ccc(O)c(CN3CCN(C)CC3)c12 do in these assays?
Tb PYK inh: 0.4%; Sm TGR block: 5.8%

Results for O=C(O)C1Cc2ccccc2CN1C(=O)c1ccco1 (stereo not drawn) ?
LmPK inh: 20.5%; Tb PYK inh: -7.3%; Sm TGR block: inconclusive; AMA1 RON2 block: 5.4%; RE007 growth inh: -6.9%

Results for COc1ccc(C)cc1NC(=O)CSc1nc(=O)n(Cc2ccncc2)c2c1CCC2 ?
Tb PYK inh: 0.3%; Sm TGR block: -3.5%

Results for c1coc(-c2nnc3sc(-c4cccs4)nn23)c1 ?
LmPK inh: -7.6%; Tb PYK inh: -7.0%; Sm TGR block: 17.8µM*; AMA1 RON2 block: -11.7%; RE007 growth inh: -0.1%

How did COc1ccc(C(=O)NC(=S)Nc2ccc(N3CCN(C(C)=O)CC3)cc2)cc1[N+](=O)[O-] do in these assays?
LmPK inh: 2.8%; Tb PYK inh: -1.5%; Sm TGR block: 8.91µM*; AMA1 RON2 block: 69.8%; RE007 growth inh: 12.2%

What do the screens show for `O=[N+]([O-])c1ccc(C2CC(c3ccccc3)=Nc3ccccc3S2)cc1` (stereo not drawn)?
LmPK inh: 2.3%; Tb PYK inh: -4.1%; Sm TGR block: -14.3%; AMA1 RON2 block: -22.4%

How did COc1ccc(NC(=O)Cn2c(=O)oc3cc(S(=O)(=O)NC4CCCC4)ccc32)cc1OC do in these assays?
Tb PYK inh: -3.6%[15.4 µM]; Sm TGR block: -5.4%

What do the screens show for `CC(C)c1ccc2oc(-c3cccc(NC(=O)c4ccc5c(c4)OCCO5)c3)nc2c1`?
Tb PYK inh: 9.1%; Sm TGR block: -3.2%

How did CCOC(=O)C1CCN(C2CC(=O)N(c3cccc(Cl)c3)C2=O)CC1 (stereo not drawn) do in these assays?
LmPK inh: 1.2%; Tb PYK inh: -14.9%; Sm TGR block: -48.2%; AMA1 RON2 block: 0.0%; RE007 growth inh: 10µM*

Results for O=C1C=Cc2ccccc2C1=O ?
LmPK inh: -15.6%; Sm TGR block: 11.2µM*

How did O=C(/C=C/c1ccco1)NCc1ccccn1 do in these assays?
LmPK inh: -6.2%; Tb PYK inh: -8.6%; Sm TGR block: 3.55µM*; AMA1 RON2 block: 53.0%; RE007 growth inh: -7.2%

What do the screens show for `CCOc1cccc(N2C(=O)/C(=C/c3ccco3)C(=O)NC2=S)c1`?
LmPK inh: 1.6%; Tb PYK inh: inconclusive; Sm TGR block: inconclusive; AMA1 RON2 block: inconclusive; RE007 growth inh: 3.1%

How did COc1ccc(NC(=O)CSc2ccc(-c3cccs3)nn2)cc1 do in these assays?
Tb PYK inh: -17.6%; Sm TGR block: 7.6%

What do the screens show for `CCCCn1c(N)c(N(CCOC)C(=O)CSCc2c(C)noc2C)c(=O)[nH]c1=O`?
LmPK inh: -1.2%; Tb PYK inh: 0.4%; Sm TGR block: 79.4µM*; AMA1 RON2 block: -9.2%; RE007 growth inh: -22.5%

What do the screens show for `Cc1ccc(Cn2c(=O)n(-c3cccc(C(F)(F)F)c3)c(=O)c3c(C)c(C)sc32)c(C)c1`?
Tb PYK inh: 2.0%; Sm TGR block: 5.8%

Results for O=C(O)c1ccccc1N/N=C/c1c(Sc2nnnn2-c2ccccc2)nc2ccccn2c1=O ?
LmPK inh: 0.1%; Tb PYK inh: 2.5%; Sm TGR block: 39.8µM*; AMA1 RON2 block: -4.5%; RE007 growth inh: 14.2%

What do the screens show for `CCc1nnc2c(Nc3cccc(F)c3)nc3ccc(C(=O)c4ccccc4)cc3n12`?
Tb PYK inh: -7.4%; Sm TGR block: 6.8%

Results for O=C(O)c1cccc(NS(=O)(=O)c2ccc3nnn(O)c3c2)c1 ?
LmPK inh: 4.4%; Tb PYK inh: -3.8%; Sm TGR block: -6.1%; AMA1 RON2 block: -3.0%; RE007 growth inh: -7.0%

What do the screens show for `C=CCN1C(=O)C(Cc2ccc(F)cc2)S/C1=N/N=C/c1ccco1` (stereo not drawn)?
LmPK inh: 0.9%; Tb PYK inh: -2.1%; Sm TGR block: -2.3%; AMA1 RON2 block: 8.3%; RE007 growth inh: 14.1%

Results for COc1cc(OC)c(N(C)C(=O)C2CCCN(c3ncnc4c3nc3n4CCCCC3)C2)cc1Cl (stereo not drawn) ?
Tb PYK inh: -1.9%; Sm TGR block: -5.0%

Results for Cc1ccc(C(=O)CCS(=O)(=O)c2ccc(F)cc2)cc1 ?
LmPK inh: -12.0%; Tb PYK inh: -12.1%; Sm TGR block: 0.316µM*; AMA1 RON2 block: -0.3%; RE007 growth inh: -24.4%

Results for COc1ccc(C2=CC3=C(Br)C(=O)C(C)(OC(=O)c4ccc(Cl)nc4)C(=O)C3=CO2)cc1 (stereo not drawn) ?
LmPK inh: -0.7%; Tb PYK inh: -6.0%; Sm TGR block: 10µM*; AMA1 RON2 block: 3.1%; RE007 growth inh: -20.2%

What do the screens show for `Cc1ccc(-c2nc(=S)c3c(n2Cc2ccco2)CCCC3)cc1`?
LmPK inh: -0.2%; Tb PYK inh: -3.8%; Sm TGR block: 8.91µM*; AMA1 RON2 block: -5.0%; RE007 growth inh: -16.9%

What do the screens show for `CC(C)CCOc1ccc(/C=N/N2C(=O)CSC2=S)cc1`?
LmPK inh: -1.0%; Tb PYK inh: -1.6%; Sm TGR block: -13.4%; AMA1 RON2 block: 23.3%; RE007 growth inh: -11.3%

What do the screens show for `COc1cc(OC)cc(-c2nnc(NC(=O)CCS(=O)(=O)c3ccccc3)o2)c1`?
Tb PYK inh: 0.0%; Sm TGR block: 31.6µM*; AMA1 RON2 block: 62.5%; RE007 growth inh: 6.1%

How did Cc1ccc2nc(-c3ccc(O)c(O)c3)cn2c1 do in these assays?
LmPK inh: inconclusive; Tb PYK inh: -23.3%; Sm TGR block: inconclusive; AMA1 RON2 block: 3.55µM*; RE007 growth inh: 16.6%

Results for COCCNC(=O)Cn1c(=O)c2cccn2c2ccc(F)cc21 ?
Tb PYK inh: -1.9%; Sm TGR block: 3.3%

Results for Cc1ccc(N=c2ssnc2Cl)cc1 ?
LmPK inh: -16.1%; Tb PYK inh: 28.2µM*; Sm TGR block: inconclusive; AMA1 RON2 block: 32.5%; RE007 growth inh: -91.9%
